# Rows were chosen to be rich in hits. Some 3.3% of all compounds tested hit in one or more screens of this group.
# HTT ATP protect – Huntington cell model cytoprotection by ATP luminescence; PC12 HTT-Q103 induced, cytoprotection, ATP luminescence, 40 h; Potency, µM (series often up to 56.4 µM), for inactives: cytoprotection (ATP increase), hits mostly activators; 0.14% of 230,000 active; also: potency is read from the fitted curve at half-maximal effect; % of control where 0% means no effect; nearly all actives have a fitted effect of over 45% in size
#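 Quantitative HTS on tebufenozide-induced (100 nM) PC12 cells expressing HTTQ103 exon 1–GFP; compounds tested as a concentration series; survival measured via cellular ATP.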
# NPSR antag – antagonists of human neuropeptide S receptor cAMP signaling | CHO-NPSR cells, cAMP TR-FRET, antagonist mode | Potency, µM (series often up to 38.3 µM), for the others: at the highest dose activity change, negative = inhibition, most hits filed as inhibitors | 1% of 220,000 active; also: potency is read from the fitted curve at half-maximal effect; % is scaled to controls: 0 for no effect and ±100 for the full control effect; nearly all actives have a fitted effect of over 50% in size
# Target sequence (Q6W5P4 whole entry, looked up): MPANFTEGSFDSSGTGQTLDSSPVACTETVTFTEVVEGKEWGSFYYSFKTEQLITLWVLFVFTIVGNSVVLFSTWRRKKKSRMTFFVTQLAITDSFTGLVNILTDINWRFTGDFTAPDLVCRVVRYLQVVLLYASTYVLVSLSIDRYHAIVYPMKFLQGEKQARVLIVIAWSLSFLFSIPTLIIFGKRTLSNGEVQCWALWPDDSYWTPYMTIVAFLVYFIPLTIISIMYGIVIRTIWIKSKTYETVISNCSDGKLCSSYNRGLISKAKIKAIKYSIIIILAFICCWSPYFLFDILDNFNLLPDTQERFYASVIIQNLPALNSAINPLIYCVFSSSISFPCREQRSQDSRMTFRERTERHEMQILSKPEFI
# PNC assembly inh – inhibitors of perinucleolar compartment assembly; 3.1% of 140,000 active; PC3M PTB-GFP, PNC prevalence imaging, 16 h; stronger effect = lower value; activity change (PNC), negative = inhibition, % at 10 µM;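 active = readout at or below -70, meaning at least 70% loss of cells showing the perinucleolar compartment, a nuclear body marking cancer cells; inconclusive = readout between -30 and a set limit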;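 also: plate controls were DMSO wells for no effect and camptothecin positive control wells for full effect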
#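 PC3M cells stably expressing PTB-GFP, 750–1000 cells/well, treated 16 h at 37 °C with compound (23 nl of library stock), in duplicate. After paraformaldehyde fixation and Hoechst stain, imaged at 20x; PNC prevalence scored by image analysis.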
# IMPase inh – cell-permeable inhibitors of inositol monophosphatase (IMPase); CHO-M1 cells, IP1 accumulation, HTRF TR-FRET ratio; inhibition (IP1 accumulation), % at 46.1 µM; 120,000 tested, under 10 active; AID 901; active = well fitted curve in the direction sought with a large enough effect in the signal ratio, not every such curve was filed as active; inconclusive = small, poorly fitted or top-dose-only effect, or a change in a side signal; inactive = no such curve, though single readings can be large or run the other way; the % refers to the signal ratio;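 also: cells stimulated with carbachol in lithium chloride buffer; plate controls were DMSO basal wells for no effect and reference inhibitor wells for full effect; higher means more IMPase inhibition seen as more IP1 and lower FRET ratio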
# Target sequence (P97697 whole entry, looked up): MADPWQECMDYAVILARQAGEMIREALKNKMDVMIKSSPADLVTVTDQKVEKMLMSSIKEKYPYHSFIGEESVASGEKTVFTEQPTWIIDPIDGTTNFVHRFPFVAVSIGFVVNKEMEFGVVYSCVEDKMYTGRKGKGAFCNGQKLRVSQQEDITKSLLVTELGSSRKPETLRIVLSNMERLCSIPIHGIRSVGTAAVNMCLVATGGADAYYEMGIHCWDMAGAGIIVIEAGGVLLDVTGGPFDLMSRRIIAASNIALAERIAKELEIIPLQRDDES
#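 Elevated IP1 in lysates lowers TR-FRET signal (665/620 ratio and 620 channel reported). Cells were CHO-M1, given carbachol (50 uM as added) plus 50mM LiCl, pH 7.4, 30 min, 37C; compounds titrated up to 46 uM; AC50 by Hill equation.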
# HttQ103 aggreg – inhibitors of mutant huntingtin aggregate formation in PC12 cells; 1.1% of 220,000 active; PC12 HttQ103-GFP aggregates, Acumen cytometry, 40 h; Potency, µM (titrated, usually from 46.1 µM), without a hit: at the highest dose activity change, negative = inhibition, usual class: inhibitors; also: potency is read from the fitted curve at half-maximal effect; % is scaled to controls: 0 for no effect and ±100 for the full control effect; nearly all actives have a fitted effect of over 60% in size
#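 Aggregate formation scored by laser-scanning cytometer (488 excitation, 500–530 emission) in lysed PC12 cells expressing Q103-GFP after 100 nM tebufenozide induction; library tested in dose series, with ATPLite reagent added in the multiplex.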
# ALOX12 inhib – inhibitors of human 12-lipoxygenase (ALOX12). Potency, µM (titrated, usually from 57.1 µM), inactives show top-dose activity change, negative = inhibition, actives largely listed as inhibitors. P18054. purified 12-hLO, xylenol orange hydroperoxide absorbance. 0.12% of 150,000 active; also: potency is read from the fitted curve at half-maximal effect; % is scaled to controls: 0 for no effect and ±100 for the full control effect; nearly all actives have a fitted effect of over 55% in size
#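 Purified human 12hLO (150 nM), preincubated 15 min with compound, then 40 uM arachidonic acid for 30 min, room temperature, Hepes pH 7.0 with 0.01% Triton X-100. Hydroperoxide detected by ferrous iron/xylenol orange; 573/405 nm absorbance ratio gives reaction progress.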
# * hit, by the source's call; ? = inconclusive; . = no result shown; [ ] = another dose, or the depositor's remark. Unless noted, calls follow the shape of the dose curve; as a rule, active = well fitted curve in the direction sought with a large enough effect; inconclusive = small, poorly fitted or top-dose-only effect, or another doubt; inactive = no such curve, though single readings can be large; an effect the other way counts as inactive or inconclusive.
SMILES,HTT ATP protect,NPSR antag,PNC assembly inh,IMPase inh,HttQ103 aggreg,ALOX12 inhib
Cc1ccccc1CS(=O)(=O)c1nnc([C@H](Cc2ccccc2)NC(=O)OC(C)(C)C)o1,-131%,10µM*,?,21,?,-12%
CCOC(=O)C(=O)N1CCC(C(=O)OCC)CC1,8%[10 µM],-22%,.,.,-7%[9.22 µM],.
COc1ccccc1N1CCN(C(=O)/C=C/c2ccccc2)CC1,4%[10 µM],-5%[46.1 µM],-100*,-6,19%,5%
COC(=O)Nc1csc2c1NC(=O)CCCC2,17%[10 µM],-8%,.,.,7%[9.22 µM],.
Cc1cc(C)cc(-n2ccnc2SCC(=O)Nc2ccc3c(c2)OCCO3)c1,8%[10 µM],-25%[46.1 µM],-85*,?,2%,-2%
Cc1ccc(C2C3C(=O)N(c4ccccc4)C(=O)C3N3CCCN23)cc1 (stereo not drawn),-1%[10 µM],-21%,.,.,17%[9.22 µM],.
Cc1ccc(NC(=S)N2CCCN(Cc3ccc(F)cc3)C2)c(C)c1,4%,-19%,.,.,9%,.
COc1cccc(-c2nnc3n2N=C(C(C)(C)C)CS3)c1,34%,-11%[46.1 µM],57,-1,2µM*,-1%
CC(=O)Nc1ccc(C2C(C)CCC3C(=O)N4C(CCC(C)[C@@H]4c4ccc(NC(C)=O)cc4)C(=O)N32)cc1 (stereo partly drawn),1%[10 µM],.,.,.,.,.
CC1(C)CC(=O)C=C(NNC(=O)c2ccccc2O)C1,-109%,-11%[46.1 µM],50,-22,2%,2%
Oc1cc(O)cc(/C=C\c2ccc(O)c(O)c2)c1,-32%[1.9 µM],.,.,10,.,?
CCOC(=O)N1CCN(C(=O)c2ccc(CS(=O)(=O)c3c(Cl)cccc3Cl)o2)CC1,.,-10%[46.1 µM],-13,-4,0.0009µM*,-1%
COc1cccc(/C=C2\N=C3CCCCCN3C2=O)c1,10%[10 µM],-5%[46.1 µM],27,-7,13%,-11%
Cc1ccc2nsnc2c1S(=O)(=O)N(Cc1ccco1)Cc1cc2ccc(C)c(C)c2[nH]c1=O,-13%,-18%[46.1 µM],-82*,6,10%,-10%
CC(Sc1nc(-c2ccc(F)cc2)cs1)C(=O)Nc1ccc(Cl)cn1 (stereo not drawn),25%[10 µM],-2%,-100*,.,-9%,-2%
Cc1csc(NC(=O)c2cc([N+](=O)[O-])cc([N+](=O)[O-])c2)n1,.,14%,-114*,.,0%,3%
CCOC(=O)c1nnn(CC(=O)Nc2ccccc2OC)c1C(=O)OCC,4%[10 µM],-9%[46.1 µM],-113*,-9,-7%,0%
COc1ccccc1N1CCN(CC2CN3C(=O)N(C)c4ccccc4C3=N2)CC1 (stereo not drawn),-35%,.,.,.,.,.
Cc1nc([N+](=O)[O-])c(Br)n1CC(=O)c1ccc(F)cc1,-248%,-18%,.,.,28µM*,.
Cc1ccc(S(=O)(=O)NC(CC(=O)NC2CCCC2)c2ccco2)cc1 (stereo not drawn),6%[10 µM],-22%[46.1 µM],2,-10[1.84 µM],21%,-2%
Cc1ccc(-c2ccc(/C=C3\C(=O)ON=C3c3ccccc3)o2)c([N+](=O)[O-])c1,-35%,7.9µM*,26,3,-16%,-8%
CCCC(=O)NC(c1ccc(OC)cc1)c1ccc2cccnc2c1O (stereo not drawn),-64%[10 µM],13%,.,.,?,.
N#CC1=C(N)C(C#N)(C#N)[C@H](c2ccncc2)[C@H]2CN(C(=O)OCc3ccccc3)CC=C12,14%[10 µM],?,-100*,-3,?,-7%
O=C1C(=O)N(CC2CCCO2)C(c2ccco2)/C1=C(/O)c1ccc(F)cc1 (stereo not drawn),-16%,-3%,.,.,11%[9.22 µM],.
N#Cc1c(-c2ccccc2)ccnc1Oc1ccccc1,-12%,-18%[46.1 µM],-96*,0,-7%,2%
SMILES,HTT ATP protect,NPSR antag,PNC assembly inh,IMPase inh,HttQ103 aggreg,ALOX12 inhib
COc1cc(C(=O)N2c3ccccc3CC2C)cc(OC)c1OC (stereo not drawn),-8%,-8%[46.1 µM],-82*,5,13%,3%
CCOc1ccc(NC(=S)N2CCCN(Cc3cc(C)ccc3C)C2)cc1,-46%,-21%,.,.,28µM*,.
O=C(Cc1cccs1)N/N=C/c1ccccn1,24%[10 µM],-12%,.,.,19%[9.22 µM],.
CCOC(=O)Cc1nnc2c(Nc3ccc(Cl)cc3)nc3nonc3n12,7%[10 µM],-10%[46.1 µM],39,8,18µM*,-15%
Cc1csc2c(NC3CCN(Cc4ccccc4)CC3)ncnc12,5%[10 µM],5%,.,.,26%[9.22 µM],.
CCOC(=O)/C(=N\Nc1ccc(Br)cc1)N1CC(C)OC(C)C1 (stereo not drawn),-12%[10 µM],-26%,.,.,-2%[9.22 µM],.
CCCC[C@@H](C=O)NC(=O)[C@H](CC(C)C)NC(=O)[C@H](CC(C)C)NC(C)=O,.,.,.,.,.,2%[0.00818 µM]
CCCN1C(=O)c2cccc3c(N4CCCCC4)ccc(c23)C1=O,-20%[10 µM],-22%,-88*,.,-16%,0%
O=C(NCc1ccco1)c1sc(=S)n2c1[nH]c(=O)c1ccccc12,-5%[0.074 µM],-10%[46.1 µM],32,0,-11%,?
CC(=O)c1c(C)oc2c1C(=O)c1ccccc1C2=O,-53%[10 µM],29%,?,7,7.1µM*,-5%
CCSc1nnc(NC(=O)C(NC(=O)c2ccc(Cl)cc2)C(C)C)s1 (stereo not drawn),.,-20%,-21,.,32µM*,0%
O=C(COC(=O)CCSc1ccc(Cl)cc1)NCCc1ccccc1,10%[10 µM],12%[46.1 µM],5,0,?,-2%
COc1ccc(C(=O)Oc2ccc(C(C)=O)cc2)c(OC)c1,0%,-11%[46.1 µM],-83*,12,-4%[9.22 µM],-6%
COC(=O)CSc1nnc(-c2cnccn2)n1C,9%[10 µM],11%[46.1 µM],-16,-3,11%,-1%
CCCCOc1ccc(-c2nnn(CC(=O)NCc3ccco3)n2)cc1,-53%[10 µM],6%[46.1 µM],18,12,27%,-3%
Cc1cc(C)cc(NS(=O)(=O)c2ccc3c(c2)c(=O)n(C)c(=O)n3C)c1,4%,-2%[46.1 µM],?,4,8.9µM*,0%
CCCCC[C@H](O)c1cccc(OCc2ccc3ccccc3n2)c1,8%[1.9 µM],.,.,7,.,-12%
Cc1cc(C)c2nc(-c3ccccn3)cc(C(=O)Nc3ccc(S(=O)(=O)Nc4onc(C)c4C)cc3)c2c1,-10%,-56%,.,.,5%,.
CC1CCCCN1S(=O)(=O)c1ccc(C(=O)Nc2nnc(-c3ccccc3Cl)o2)cc1 (stereo not drawn),-25%[10 µM],-14%[46.1 µM],-27,-11,?,0%
O=C(c1csnn1)N1CCC2(CCCN(c3ccccn3)C2)CC1,-19%,.,.,.,.,0%
CN(C)CCCN(C(=O)CCOc1ccccc1)c1nc2c(F)cccc2s1,-176%,17%,.,.,13µM*,.
Cc1nc2cnc(N3CCNCC3)nc2n(C2CC2)c1=O,?,.,.,.,.,1%
O=C(Nc1ncnc2sc3c(c12)CCCC3)c1ccncc1,-10%[10 µM],-2%,.,.,-19%,.
CN1CCN(c2cc3c(nn2)Oc2ccccc2N3C)CC1,25%,.,.,.,1%,.

# Compound activity as filed in PubChem.
